c-Myc SMM: c-Myc (human) binding. calls only. small molecule microarray, His-c-Myc binding, anti-His fluorescence. 17,000 tested, 1.5% active. P01106;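 active = spot fluorescence over background with P-value below 7% in all four replicate spots, showing protein binding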;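 note: score is binary with 100 for all four spots passing and 0 otherwise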
STAT3 binder: binders of human STAT3. 17,000 tested, 0.2% active. P40763. calls only. Small molecule microarray, His-STAT3 binding, anti-His fluorescence;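 active = compounds whose four printed spots each show fluorescence over background unusually high for their array block, chance value under 7%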
Target sequence (P40763 whole entry, looked up): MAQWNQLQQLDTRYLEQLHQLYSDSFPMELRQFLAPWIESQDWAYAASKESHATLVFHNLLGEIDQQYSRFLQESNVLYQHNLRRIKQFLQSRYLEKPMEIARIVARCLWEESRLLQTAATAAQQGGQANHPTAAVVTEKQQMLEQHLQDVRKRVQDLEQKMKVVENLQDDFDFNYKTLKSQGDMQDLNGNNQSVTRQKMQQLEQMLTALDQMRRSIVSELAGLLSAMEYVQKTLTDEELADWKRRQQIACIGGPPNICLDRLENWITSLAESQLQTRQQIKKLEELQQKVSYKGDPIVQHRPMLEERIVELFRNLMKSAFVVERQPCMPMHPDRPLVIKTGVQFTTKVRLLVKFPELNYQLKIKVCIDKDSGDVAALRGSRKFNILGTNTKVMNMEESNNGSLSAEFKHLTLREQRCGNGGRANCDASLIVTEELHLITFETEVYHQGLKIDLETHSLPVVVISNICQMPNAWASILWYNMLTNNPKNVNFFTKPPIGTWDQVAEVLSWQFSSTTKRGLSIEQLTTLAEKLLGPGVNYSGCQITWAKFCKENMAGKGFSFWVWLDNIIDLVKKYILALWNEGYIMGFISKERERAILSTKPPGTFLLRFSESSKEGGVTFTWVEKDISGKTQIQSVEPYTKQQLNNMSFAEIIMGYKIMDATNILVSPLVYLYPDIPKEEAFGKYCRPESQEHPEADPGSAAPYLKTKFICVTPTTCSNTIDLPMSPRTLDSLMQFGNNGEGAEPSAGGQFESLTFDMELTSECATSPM
NFkB binder: NF-kappa-B p105 (human) binding. P19838. Small molecule microarray, anti-His fluorescence binding. calls only. 17,000 tested, 1.3% active;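 active = spot fluorescence over background significantly raised, with a chance value under 7% in all four replicate spots of the compound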;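 note: probe protein is his-tagged human p50 processed subunit at 1 µg/ml; raw spot fluorescence signals with no normalization applied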
mut p53 SMM: mutant p53 (human) binding; small molecule microarray binding, anti-GST fluorescence; 17,000 tested, 0.4% active; AID 624136; calls only;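 active = compounds whose four printed spots each glow above background more than chance allows, each with a p-value under 7%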
An asterisk follows results filed as active. The list is not random: actives were taken first. Their share in the collection is about 2.1%.

`C[C@@H]1CN([C@H](C)CO)C(=O)c2cccc(NC(=O)Nc3ccc(C(F)(F)F)cc3)c2O[C@@H]1CN(C)C(=O)NC1CCCCC1` gave c-Myc SMM active, STAT3 binder inactive, NFkB binder active and mut p53 SMM inactive.
Screening C[C@@H]1CN([C@@H](C)CO)C(=O)c2cccc(NC(=O)Nc3ccccc3)c2O[C@@H]1CN(C)C(=O)NC1CCCCC1 returned c-Myc SMM inactive, STAT3 binder inactive, NFkB binder inactive and mut p53 SMM inactive.
For COC(=O)C(CC#Cc1ccc2c(c1)[C@]1(C(=O)N2)[C@H](C(N)=O)[C@H]2C(=O)O[C@H](c3ccccc3)[C@H](c3ccccc3)N2[C@@H]1c1ccc(OCCO)cc1)C(=O)OC the results were c-Myc SMM inactive, STAT3 binder inactive, NFkB binder inactive and mut p53 SMM inactive.
Screening C[C@@H]1CN([C@@H](C)CO)C(=O)Cc2cc(NC(=O)CCN3CCOCC3)ccc2O[C@H]1CN(C)Cc1ccc(-c2ccccc2)cc1 returned c-Myc SMM active, STAT3 binder inactive, NFkB binder inactive and mut p53 SMM inactive.
`C[C@@H]1CN([C@@H](C)CO)C(=O)c2cccc(NC(=O)Nc3cccc4ccccc34)c2O[C@H]1CN(C)C(=O)Nc1ccc(C(F)(F)F)cc1` gave c-Myc SMM inactive, STAT3 binder inactive, NFkB binder active and mut p53 SMM inactive.
For C[C@H]1CN([C@@H](C)CO)C(=O)c2cccc(NC(=O)NC3CCCCC3)c2O[C@H]1CN(C)C(=O)Nc1ccc(C(F)(F)F)cc1 the results were c-Myc SMM inactive, STAT3 binder inactive, NFkB binder inactive and mut p53 SMM inactive.
COc1ccccc1NC(=O)CSc1nnc(-c2ccc(Cl)cc2)o1 was read as c-Myc SMM inactive, STAT3 binder inactive, NFkB binder inactive and mut p53 SMM inactive.
Screening C[C@@H]1CN([C@@H](C)CO)C(=O)c2cc(NC(=O)NC3CCCCC3)ccc2O[C@H]1CN(C)C(=O)Nc1ccc(C(F)(F)F)cc1 returned c-Myc SMM inactive, STAT3 binder inactive, NFkB binder active and mut p53 SMM inactive.
For C=CCOC(=O)[C@H]1[C@@H]2C(=O)O[C@@H](c3ccccc3)[C@@H](c3ccccc3)N2[C@@H](c2ccc(OCCOC(=O)[C@@H]3C[C@@H]4C(=O)N5CCC[C@H]5C(=O)N4[C@@H]3c3cccc(OCCO)c3)cc2)[C@]12C(=O)Nc1ccccc12 the results were c-Myc SMM inactive, STAT3 binder inactive, NFkB binder inactive and mut p53 SMM inactive.
Screening C[C@@H]1CCCCO[C@H](CN(C)C(=O)CCC(F)(F)F)[C@@H](C)CN([C@H](C)CO)C(=O)c2cc(NC(=O)c3ccncc3)ccc2O1 returned c-Myc SMM inactive, STAT3 binder inactive, NFkB binder inactive and mut p53 SMM inactive.
Cc1noc(C)c1NC(=O)Nc1ccc2c(c1)C(=O)N([C@@H](C)CO)C[C@H](C)[C@H](CN(C)C(=O)C1CCCCC1)OCCCC[C@H](C)O2 was read as c-Myc SMM inactive, STAT3 binder inactive, NFkB binder inactive and mut p53 SMM inactive.
For COC(=O)C(CC#Cc1ccc2c(c1)[C@]1(C(=O)N2)[C@H](c2ccc(OCCO)cc2)N2[C@H](c3ccccc3)[C@H](c3ccccc3)OC(=O)[C@H]2[C@@H]1C(=O)N1CCCCCCC1)C(=O)OC the results were c-Myc SMM inactive, STAT3 binder inactive, NFkB binder inactive and mut p53 SMM active.
Screening C[C@H](O)c1nc2ccccc2c(=O)[nH]1 returned c-Myc SMM inactive, STAT3 binder inactive, NFkB binder inactive and mut p53 SMM inactive.
Screening Cc1ccc(NC(=O)c2cccc(NC(=O)CCC(=O)O)c2)cc1C returned c-Myc SMM inactive, STAT3 binder inactive, NFkB binder inactive and mut p53 SMM inactive.
For C[C@@H]1CN([C@@H](C)CO)C(=O)Cc2cc(NC(=O)Nc3cccc4ccccc34)ccc2O[C@@H]1CN(C)Cc1ccc(C(=O)O)cc1 the results were c-Myc SMM inactive, STAT3 binder inactive, NFkB binder inactive and mut p53 SMM inactive.
C[C@H]1CN([C@@H](C)CO)C(=O)c2cccc(NC(=O)NC3CCCCC3)c2O[C@H]1CN(C)C(=O)NC1CCCCC1 was read as c-Myc SMM active, STAT3 binder inactive, NFkB binder active and mut p53 SMM inactive.
`CCCN(C)C[C@H]1OCCCC[C@@H](C)Oc2ccc(NS(=O)(=O)c3ccc(OC)cc3)cc2C(=O)N([C@@H](C)CO)C[C@H]1C` gave c-Myc SMM active, STAT3 binder inactive, NFkB binder inactive and mut p53 SMM active.
Cc1noc(C)c1NC(=O)Nc1ccc2c(c1)C(=O)N([C@@H](C)CO)C[C@@H](C)[C@@H](CN(C)C(=O)C1CCCCC1)OCCCC[C@H](C)O2 was read as c-Myc SMM active, STAT3 binder inactive, NFkB binder inactive and mut p53 SMM inactive.
COc1cc(NC(=O)C(C)Oc2ccccc2)c(Cl)cc1NC(=O)c1ccc(Cl)cc1 (stereo unspecified) was read as c-Myc SMM inactive, STAT3 binder inactive, NFkB binder inactive and mut p53 SMM inactive.
`C=C[C@]1(C)C=C2CCC3C(C)(CCC[C@@]3(C)C(=O)O)C2CC1` (stereo partly specified) gave c-Myc SMM inactive, STAT3 binder inactive, NFkB binder inactive and mut p53 SMM inactive.
Screening COc1ccc(CCNC(=S)Nc2ccc(-c3nc4ccc(C)cc4s3)cc2)cc1OC returned c-Myc SMM inactive, STAT3 binder inactive, NFkB binder inactive and mut p53 SMM inactive.
Screening COc1ccc2nc(Nc3nc(C)c(CCC(C)C)c(=O)[nH]3)nc(C)c2c1 returned c-Myc SMM inactive, STAT3 binder inactive, NFkB binder active and mut p53 SMM inactive.
Screening COc1cc(C[C@@H]2COC(c3ccc(O[C@@H]4O[C@H](CO)[C@@H](O)[C@H](O)[C@H]4O)c(OC)c3)[C@@H]2CO)ccc1O[C@@H]1O[C@H](CO)[C@@H](O)[C@H](O)[C@H]1O (stereo partly specified) returned c-Myc SMM inactive, STAT3 binder inactive, NFkB binder inactive and mut p53 SMM inactive.
COc1cc(C2c3cc(O)c(OC)cc3CC(CO)C2CO[C@@H]2O[C@H](CO)[C@@H](O)[C@H](O)[C@H]2O)ccc1O (stereo partly specified) was read as c-Myc SMM inactive, STAT3 binder inactive, NFkB binder inactive and mut p53 SMM inactive.
`CC(C)NC(=O)Nc1cccc2c1O[C@@H](CN(C)Cc1ccc(C(F)(F)F)cc1)[C@H](C)CN([C@@H](C)CO)C2=O` gave c-Myc SMM active, STAT3 binder inactive, NFkB binder active and mut p53 SMM inactive.
For O=C1O[C@H](c2ccccc2)[C@H](c2ccccc2)N2[C@H]1[C@@H](C(=O)N1CCCCCCC1)[C@]1(C(=O)Nc3ccccc31)[C@H]2c1ccc(O)cc1 the results were c-Myc SMM active, STAT3 binder inactive, NFkB binder active and mut p53 SMM active.
Cc1nn(C(=O)Cn2cc([N+](=O)[O-])cn2)c(C)c1Br was read as c-Myc SMM active, STAT3 binder inactive, NFkB binder inactive and mut p53 SMM inactive.
`C=CCOC(=O)[C@H]1[C@@H]2C(=O)O[C@@H](c3ccccc3)[C@@H](c3ccccc3)N2[C@@H](c2ccc(OCCOC(=O)[C@@H]3C[C@@H]4C(=O)N5CCC[C@H]5C(=O)N4[C@@H]3c3cccc(OCCO)c3)cc2)[C@]12C(=O)Nc1ccc(I)cc12` gave c-Myc SMM inactive, STAT3 binder inactive, NFkB binder active and mut p53 SMM inactive.
For O=C1O[C@H](c2ccccc2)[C@H](c2ccccc2)N2[C@H]1[C@@H](C(=O)N1CCCCCCC1)[C@]1(C(=O)Nc3ccc(C#CC4=CCCCC4)cc31)[C@H]2c1ccc(OCCO)cc1 the results were c-Myc SMM active, STAT3 binder inactive, NFkB binder active and mut p53 SMM active.

Screens as filed in PubChem.
